Results published in PubChem BioAssay (Tox21).
Values without a mark were called inactive. Active and inactive are the calls of the source. Calls come from the whole dose curve.

target: Acetylcholinesterase (Homo sapiens) (UniProt P22303); assay: Acetylcholinesterase (AChE) small molecule antagonists: enzyme-based qHTS assay with human liver microsomes (AID 1347399); settings: Potency: qHTS inhibition; outcome: qHTS inhibition; series mostly up to 115 µM; activity change, negative = inhibition: at the top concentration; note: nearly all actives have a fitted effect of over 60% in size
In short: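 Recombinant human AChE (50 mU/mL in the enzyme mix) and human liver microsomes (0.25 mg/mL final) were preincubated with compound and NADPH (0.25 mg/mL final) for 30 min at 37 C. Acetylthiocholine/DTNB was then added; thiocholine was read colorimetrically after 10 min at room temperature.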
% is set by controls: 0 for no effect and ±100 for the full control effect.

Sequence of Acetylcholinesterase (Homo sapiens) (P22303 whole entry, looked up): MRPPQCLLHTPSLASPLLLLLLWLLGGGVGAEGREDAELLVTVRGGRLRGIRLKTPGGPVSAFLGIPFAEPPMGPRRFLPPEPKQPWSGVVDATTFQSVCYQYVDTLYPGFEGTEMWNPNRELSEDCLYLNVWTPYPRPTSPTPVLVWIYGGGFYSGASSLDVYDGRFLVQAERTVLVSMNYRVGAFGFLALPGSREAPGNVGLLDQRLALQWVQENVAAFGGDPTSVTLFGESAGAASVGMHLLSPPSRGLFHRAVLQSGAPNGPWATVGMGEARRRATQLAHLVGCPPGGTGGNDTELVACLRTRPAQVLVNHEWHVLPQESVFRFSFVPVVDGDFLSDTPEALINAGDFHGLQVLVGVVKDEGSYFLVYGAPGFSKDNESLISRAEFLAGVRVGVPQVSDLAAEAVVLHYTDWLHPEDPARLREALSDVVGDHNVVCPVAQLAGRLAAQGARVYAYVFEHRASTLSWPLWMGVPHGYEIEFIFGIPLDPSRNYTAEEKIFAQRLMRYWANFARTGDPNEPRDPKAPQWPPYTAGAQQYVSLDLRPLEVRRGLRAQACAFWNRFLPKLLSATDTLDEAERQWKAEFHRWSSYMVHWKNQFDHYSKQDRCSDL

Row | SMILES | Potency | activity change, negative = inhibition
1 | C=C(C)C(=O)OCCCCCCCCCCCC | inactive | –
2 | CN(C)CCC=C1c2ccccc2CCc2ccccc21 | inactive | –
3 | C=C(C)C(=O)OC(C)C | – | -5.11%
4 | O=C(NCCCN1CCOCC1)c1ccc(Cl)cc1 | – | -1.28% [at 53 µM]
5 | C(=C/c1ccccc1)/c1ccccc1 | – | 1.87%
6 | O=P(c1ccccc1)(c1ccccc1)c1ccccc1 | – | 0.0764%
7 | OC/C=C/c1ccccc1 | – | 0.36%
8 | C=CC(C)(O)CC/C=C(\C)CC (centres undefined) | – | 0.493%
9 | Cc1cc2c(OCC(CNC(C)(C)C)OC(=O)c3ccccc3)cccc2[nH]1 (centres undefined) | – | -0.735% [at 53 µM]
10 | Nc1nc2ncc(CNc3ccc(C(=O)N[C@@H](CCC(=O)O)C(=O)O)cc3)nc2c(=O)[nH]1 | inactive | –
11 | CCCCOCCOCCOCCOCCO | – | 0.0015%
12 | CC/C=C\CCOC(C)OCC (centres undefined) | – | 1.39% [at 53 µM]
13 | CNS(=O)(=O)c1cc(C(=O)N2CCC(CCN3C4CCC3CC(n3c(C)nc5ccccc53)C4)(c3cccc(F)c3)CC2)c(Cl)cc1F (centres undefined) | – | -0.146%
14 | O=Cc1c2ccccc2c(Cl)c2ccccc12 | – | -0.831% [at 53 µM]
15 | CCCC(O)C(CC)CO (centres undefined) | inactive | –
16 | [Na+] | inactive | –
17 | CC(=O)O[C@]1(C(C)=O)CC[C@H]2[C@@H]3C=C(Cl)C4=CC(=O)CC[C@]4(C)[C@H]3CC[C@@]21C | inactive | –
18 | Clc1ccccc1C(c1ccccc1)(c1ccccc1)n1ccnc1 | inactive | –
19 | O=C1c2ccccc2C(=O)c2c1ccc(O)c2O | – | 0.504% [at 53 µM]
20 | CC(C)Cc1nccs1 | – | 0%

Row | SMILES | Potency | activity change, negative = inhibition
21 | CCCCCCCCC1CO1 (centres undefined) | – | -0.485%
22 | CCOC(=O)[C@H](CCc1ccccc1)N[C@@H](C)C(=O)N1CCC[C@H]1C(=O)O | – | -1.67% [at 53 µM]
23 | C=C[C@@H](C)CCC=C(C)C | – | -1.39%
24 | CCCNC(=O)NS(=O)(=O)c1ccc(Cl)cc1 | inactive | –
25 | CCCC(C)C | – | -2.55%
26 | O=S(=O)(O)CCS | inactive | –
27 | CCCCCCCCCC(=O)O | inactive | –
28 | Nc1ccccc1N | inactive | –
29 | C=CCOC(=O)CCCCCC | – | 0.535%
30 | CC(=O)Nc1ccc(C(=O)O)cc1 | inactive | –
31 | CC1=NN(c2cc(Cl)c(S(=O)(=O)O)cc2Cl)C(=O)C1N=Nc1ccc(S(=O)(=O)O)cc1 (centres undefined) | – | 0%
32 | C=CC(C)(CCC=C(C)C)OC(C)=O (centres undefined) | inactive | –
33 | FC(F)(F)/C(=N\OCC1OCCO1)c1ccc(Cl)cc1 | – | 0.917%
34 | O=[Se](O)O | inactive | –
35 | O=C(Oc1ccccc1)c1ccc(O)cc1 | inactive | –
36 | Cc1cccc(C)c1NC(=O)CN1CCN(CCCC(c2ccc(F)cc2)c2ccc(F)cc2)CC1 | – | 1.51% [at 53 µM]
37 | CS(=O)(=O)c1ccc(Cl)cc1 | inactive | –
38 | CC[C@H](NC(C)C)[C@H](O)c1ccc(O)c2[nH]c(=O)ccc12 | – | -1.23% [at 53 µM]
39 | CCc1ccc(O)cc1 | inactive | –
